Experimental data as given in PubChem BioAssay (NCATS).
Inconclusive results are not listed. Where a call stands in place of a potency, no number is given. Activity calls are given as the source filed them. Unless noted, calls come from the whole dose curve.

Key:
[1] = qHTS for Inhibitors of the Functional Ribonucleoprotein Complex (vRNP) of Lassa (LASV) Arenavirus: LASV Primary Screen - GLuc reporter signal (AID 1347082; calls by dose curve; tested in HEK293 reporter line; note: series mostly up to about 57 µM; nearly all actives have a fitted effect of over 60% in size)
[2] = qHTS for Inhibitors of the Functional Ribonucleoprotein Complex (vRNP) of Lymphocytic Choriomeningitis Arenaviruses (LCMV): Viability assay - alamar blue signal for LCMV Primary Screen (AID 1347085; calls by dose curve; tested in HEK293 reporter line; note: nearly all actives have a fitted effect of over 80% in size; note: potency is the fitted concentration of half-maximal effect)
[3] = target: Nucleoprotein (Lymphocytic choriomeningitis virus (strain Armstrong)) (UniProt P09992); experiment: qHTS for Inhibitors of the Functional Ribonucleoprotein Complex (vRNP) of Lymphocytic Choriomeningitis Arenaviruses (LCMV): LCMV Primary Screen - GLuc reporter signal (AID 1347086); note: nearly all actives have a fitted effect of over 70% in size; note: potency is the fitted concentration of half-maximal effect
[4] = qHTS for Inhibitors of the Functional Ribonucleoprotein Complex (vRNP) of Lassa (LASV) Arenavirus: Viability assay - alamar blue signal for LASV Primary Screen (AID 1347083; calls by dose curve; tested in HEK293 reporter line; note: nearly all actives have a fitted effect of over 80% in size; note: potency is the fitted concentration of half-maximal effect)

Chain of Nucleoprotein (Lymphocytic choriomeningitis virus (strain Armstrong)) (P09992 whole entry, looked up): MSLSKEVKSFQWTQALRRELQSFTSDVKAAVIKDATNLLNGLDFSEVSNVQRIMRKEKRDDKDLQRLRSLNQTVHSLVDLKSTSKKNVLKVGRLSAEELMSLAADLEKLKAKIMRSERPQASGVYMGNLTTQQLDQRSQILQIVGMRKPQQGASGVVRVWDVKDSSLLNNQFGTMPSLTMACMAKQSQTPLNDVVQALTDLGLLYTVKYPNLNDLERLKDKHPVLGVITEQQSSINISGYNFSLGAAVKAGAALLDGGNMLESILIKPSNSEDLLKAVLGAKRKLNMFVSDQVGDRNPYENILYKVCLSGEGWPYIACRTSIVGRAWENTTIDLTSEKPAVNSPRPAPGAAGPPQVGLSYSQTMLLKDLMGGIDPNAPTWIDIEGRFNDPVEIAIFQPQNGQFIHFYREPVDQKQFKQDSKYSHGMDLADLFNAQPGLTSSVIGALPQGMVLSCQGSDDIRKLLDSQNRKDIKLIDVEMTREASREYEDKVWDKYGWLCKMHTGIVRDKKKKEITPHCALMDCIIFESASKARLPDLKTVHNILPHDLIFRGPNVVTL

Row | SMILES | Potency [1] | Potency [2] | Potency [3] | Potency [4]
1 | CCCCOC(=O)c1ccc(N)cc1 | inactive | inactive | inactive | 
2 | COCC(=O)Nc1c(I)c(C(=O)NCC(O)CO)c(I)c(C(=O)N(C)CC(O)CO)c1I (stereo unspecified) | inactive | inactive | inactive | 
3 | Nc1ncn([C@H]2C[C@H](O)[C@@H](CO)O2)c(=O)n1 | inactive |  | inactive | 
4 | O=C(NCC1CCCCN1)c1cc(OCC(F)(F)F)ccc1OCC(F)(F)F (stereo unspecified) | inactive |  | inactive | 
5 | O=C(N/N=C/c1ccc([N+](=O)[O-])o1)c1ccc(O)cc1 |  | 25.1 µM (active) |  | 
6 | COc1cc(C)nc(-n2nc(C)cc2OC)n1 | inactive |  | inactive | inactive
7 | CC(C=CC1=C(C)CCCC1(C)C)=CC=CC(C)=CC(=O)O | inactive | 0.544 µM (active) | inactive | 
8 | CCOC(=O)c1ccc(N)cc1 | inactive |  | inactive | 
9 | CCCc1ccc(OCC(=O)N2CCN(C(=O)COc3ccc(CCC)cc3OC)CC2)c(OC)c1 |  | inactive | inactive | 
10 | CNCCCCOc1ccccc1Cc1ccccc1 |  | inactive | inactive | 
11 | Cc1ccccc1C(=O)Nc1ccc(C(=O)N2CCCC(N(C)C)c3ccccc32)cc1 (stereo unspecified) | inactive |  | inactive | 
12 | CCCC(=O)O[C@]1(C(=O)CO)CC[C@H]2[C@@H]3CCC4=CC(=O)CC[C@]4(C)[C@H]3[C@@H](O)C[C@@]21C | inactive |  | inactive | inactive
13 | O=C(Nc1cccc2c(=O)cc(-c3nn[nH]n3)oc12)c1ccc(OCCCCc2ccccc2)cc1 |  |  |  | 30.6 µM (active)
14 | CC(C)Cc1ccc(C(C)C(=O)O)cc1 (stereo unspecified) | inactive |  | inactive | inactive
15 | C=CC[C@@H]1C=C(C)C[C@H](C)C[C@H](OC)[C@H]2O[C@@](O)(C(=O)C(=O)N3CCCC[C@H]3C(=O)O[C@H](C(C)=C[C@@H]3CC[C@H](O)[C@H](OC)C3)[C@@H](C)[C@@H](O)CC1=O)[C@@H](C)C[C@@H]2OC | inactive |  | 30.6 µM (active) | 
16 | COc1cc2nc(Cl)nc(N)c2cc1OC | inactive | inactive |  | 
